Measurements from PubChem BioAssay (NCI).
The panel holds about 79,000 compounds, 15% with a hit somewhere; the sample as a whole holds those more often. Cut-off read from the data, not from the text of the source: active = growth inhibition above about 70%; inactive = the rest.

Key:
[1] = NCI Yeast Anticancer Drug Screen. Data for the rad50 strain (AID 155);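 note: 0% = growth of vehicle-only cultures of the same strain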; details: S. cerevisiae rad50 strain growth inhibition; at 50.0 µM; hits give high values
Procedure, shortened: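 Yeast carrying a defined DNA repair defect were exposed to test compounds, and growth was compared with vehicle-treated controls to give percent inhibition.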

[2] = NCI Yeast Anticancer Drug Screen. Data for the mec2-1 strain (AID 157); details: S. cerevisiae mec2-1 strain, at 50.0 µM, hits give high values
Procedure, shortened: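 Growth inhibition is read against vehicle-treated controls after compound exposure of the mec2-1 yeast strain, which is defective in DNA damage repair or cell cycle control.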

[3] = NCI Yeast Anticancer Drug Screen. Data for the sgs1 mgt1 strain (AID 161);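 note: 0% = growth of cultures given vehicle only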; details: S. cerevisiae sgs1 mgt1 strain, at 50.0 µM, hits give high values
Procedure, shortened: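 Growth of a repair-deficient yeast mutant was monitored after compound treatment and expressed as inhibition relative to vehicle-treated cultures.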

[4] = NCI Yeast Anticancer Drug Screen. Data for the cln2 rad14 strain (AID 165);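 note: 0% = growth equal to vehicle treated cultures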; details: S. cerevisiae cln2 rad14 strain, at 50.0 µM, hits give high values
Procedure, shortened: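 Growth inhibition, relative to vehicle-treated controls, is the read-out. The test organism is a yeast strain with defined genetic alterations, cln2 rad14.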

[5] = NCI Yeast Anticancer Drug Screen. Data for the bub3 strain (AID 167); details: S. cerevisiae bub3 mutant strain, at 50.0 µM, hits give high values
Procedure, shortened: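 Compounds were applied to a genetically altered yeast strain carrying a cell-cycle control defect. Growth inhibition was scored against vehicle-treated controls.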

[6] = NCI Yeast Anticancer Drug Screen. Data for the mlh1 rad18 strain (AID 175); details: S. cerevisiae mlh1 rad18 strain growth inhibition; at 50.0 µM; hits give high values
Procedure, shortened: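 Cells of a genetically altered yeast strain, deficient in DNA damage repair, were treated with compound. Their growth was then compared with that of vehicle-treated cultures to give inhibition.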

Measured: growth inhibition

COc1ccc2ncc(C)c(CO)c2c1
inactive: [1] 3.25% | [2] -6.05% | [3] -1.65% | [4] -50.9% | [5] 0.75% | [6] -2.65%

CC(=O)NNC(=S)/N=C\c1c(O)c2ccccc2oc1=O
inactive: [1] -50.5% | [2] -45.6% | [3] -34.2% | [4] -13.2% | [5] -38.5% | [6] -37.9%

CCC(C)(C)c1ccc([N+](=O)[O-])cc1
inactive: [1] 18.3% | [2] 8.8% | [3] 27.4% | [4] 15.7% | [5] -0.65% | [6] 2.35%

c1ccc2c(c1)CCCC(N1CCOCC1)C2 (stereo not given)
inactive: [1] 2.3% | [2] 2.7% | [3] 16.9% | [4] 11.1% | [5] -24.3% | [6] 15.9%

CC1(C)[C@H]2Cc3c(ccc4c3C(=O)OC4=O)[C@@H]1C2
inactive: [1] 6.75% | [2] -3.9% | [3] 0.35% | [4] -30.6% | [5] -17.4% | [6] 2.45%

COc1cc(CC2C(=O)OCC2C2(c3ccc4c(c3)OCO4)SCCCS2)cc(OC)c1OC (stereo not given)
inactive: [1] 10.4% | [2] 8.3% | [3] 0.15% | [4] 27.5% | [5] 3.2% | [6] 26.8%

O=C(O)C#Cc1cccc(Cl)c1
inactive: [1] -20.4% | [2] -24.3% | [3] -14.1% | [4] -9.9% | [5] -16.5% | [6] -12.8%

COC12NC(=O)NC(=O)C1(c1ccccc1)CC(C)O2 (stereo not given)
inactive: [1] -2.7% | [2] -2.15% | [3] 6.8% | [4] -7.7% | [5] -24.1% | [6] -6.6%

CCC(SC(C)=O)C(=O)O (stereo not given)
inactive: [1] 13% | [2] -16.1% | [3] 2.65% | [4] 14.4% | [5] -2.05% | [6] 9.5%

O=C(O)c1cc(=O)[nH]c(=O)[nH]1.[Cu+2]
inactive: [1] -15.8% | [2] 8.7% | [3] -18.4% | [4] -35.3% | [5] -30.4% | [6] -16.2%

CCCCCCCCCCCCCCCCS(=O)(=O)N/N=C(/C)N(C)c1ccc(OC)cc1
inactive: [1] -15.4% | [2] -32.4% | [3] -6.1% | [4] -10.4% | [5] -15.4% | [6] -7.15%

CCCCCCCCCCCCCCCCCCCCOC1OC(COC(C)=O)C(OC(C)=O)C(OC(C)=O)C1OC(C)=O (stereo not given)
inactive: [1] -21.3% | [2] -14.2% | [3] -16.9% | [4] 12% | [5] -5.7% | [6] -20.4%

COc1ccc2[nH]cc(CC(N)=O)c2c1
inactive: [1] -25.8% | [2] -28.8% | [3] -39.4% | [4] 12.7% | [5] -41.4% | [6] -19.5%

COc1cc(C2c3cc4c(cc3[C@@H](OC3OC5CO[C@@H](C)OC5C(O)C3O)[C@H]3COC(=O)C23)OCO4)cc(OC)c1OC (stereo not given in full)
inactive: [1] 2.4% | [2] -36.1% | [3] -21.9% | [4] 12.4% | [5] -16.7% | [6] -83.5%

COC(=O)c1ccccc1N=NNc1ccc(C)c(Cl)c1
inactive: [1] 36.2% | [2] 0.55% | [3] -1.2% | [4] -11.4% | [5] 5.7% | [6] 5.15%

Cc1ccc(NC(=O)C2CCN(C)CC2)cc1
inactive: [1] -14.3% | [2] -15% | [3] -16.7% | [4] -23.4% | [5] -8.7% | [6] 7.85%

COC(=O)c1ccccc1O
inactive: [1] -3.4% | [2] 2.25% | [3] -7.9% | [4] -39.4% | [5] 1.25% | [6] -19.5%

CN1CCN(CCCBr)CC1
inactive: [1] -8.85% | [2] -5.3% | [3] -24.9% | [4] -31.8% | [5] -31.9% | [6] -4.3%

Cc1cc(Br)c(NC(=O)c2c(-c3c(Cl)cccc3Cl)noc2C)c(Br)c1
inactive: [1] -3.35% | [2] -16.3% | [3] -8.15% | [4] 4.9% | [5] -11.7% | [6] 4.9%

Cc1cc2c(C)n(Cc3ccc(Cl)cc3Cl)nc2c(C#N)c1C
inactive: [1] -11.2% | [2] -7.05% | [3] -9.6% | [4] 20.2% | [5] -2.45% | [6] -3.9%

N=C(N)S/C=C/C(=O)O
inactive: [1] -18.8% | [2] -17.4% | [3] -20.5% | [4] -4.65% | [5] -13.8% | [6] -19.6%

N#Cc1ccccc1NC(=O)Nc1ccc(Cl)cc1Cl
inactive: [1] 16.4% | [2] -7.35% | [3] 27% | [4] -0.25% | [5] 4.35% | [6] 10.6%

O=C(CCc1n[nH]c(=S)o1)Nc1ccccc1
inactive: [1] 18.4% | [2] 17.4% | [3] 30.4% | [4] 15.8% | [5] 14.1% | [6] 35.3%

COC12C=CC(CC1)C1C(=O)C=CC(=O)C12 (stereo not given)
inactive: [1] -36.5% | [2] -31.4% | [3] -4.7% | [4] -39.3% | [5] -24.2% | [6] -21.4%

Nc1nc(-c2ccncc2)cc(-c2cc(-c3ccncc3)nc(N)n2)n1
inactive: [1] -7.7% | [2] -0.25% | [3] -8.65% | [4] -21.9% | [5] -12.3% | [6] 10.3%

CC/C(C)=C1/CC(C)(C)N=C1C
inactive: [1] -11.7% | [2] -43.5% | [3] -10% | [4] -20.6% | [5] -12.2% | [6] -22.6%

O=c1[nH]c2nc[nH]c(=O)c2[nH]1
inactive: [1] 0.25% | [2] -7.6% | [3] 5.1% | [4] -11.8% | [5] -6.05% | [6] 6.05%

CCCCCCCCCCCC(=O)OC(COC(N)=O)COc1ccc(Cl)cc1 (stereo not given)
inactive: [1] -34.2% | [2] -59.5% | [3] -18.9% | [4] 0.3% | [5] -10.2% | [6] -46.4%

CCOC(Cn1ncc(C#N)c1N)OCC
inactive: [1] -13.7% | [2] -7.75% | [3] -25.5% | [4] -15.9% | [5] -5.95% | [6] 5.65%

Cc1c(CCCl)c(Cl)n2c(nc3ccccc32)c1C#N
inactive: [1] 38.7% | [2] 20.8% | [3] 39.4% | [4] 32.5% | [5] 22.8% | [6] 57.1%

CC(C)OC/N=C(/N)NC#N
inactive: [1] -17.1% | [2] 13.1% | [3] -29.4% | [4] 12.6% | [5] -10.1% | [6] -6.5%

CCC(CC)C(=O)NC(=O)NC
inactive: [1] -4.85% | [2] -16.5% | [3] -21.2% | [4] -25.1% | [5] -8.05% | [6] 21%

COc1cc2nc(C(O)C(O)c3nc4cc(OC)c(OC)cc4[nH]3)[nH]c2cc1OC (stereo not given)
inactive: [1] -8% | [2] 3.35% | [3] 19.6% | [4] 6.85% | [5] -1.1% | [6] 38.7%

COc1ccc(C(=O)/C(Br)=C\C(=O)O)cc1
inactive: [1] 16.8% | [2] 24.4% | [3] 5.4% | [4] 28.6% | [5] 23.9% | [6] 7%

O=c1[nH]cc(NS(=O)(=O)O)c(=O)[nH]1
inactive: [1] -2.15% | [2] -5.4% | [3] 6.5% | [4] 1.45% | [5] 2.95% | [6] -0.55%

Cc1ccc(S(=O)(=O)c2c(N)c3nc4ccccc4n3c3nc4ccccc4nc23)cc1
inactive: [1] 21.4% | [2] -10.3% | [3] -5.2% | [4] 25.7% | [5] -0.45% | [6] 13.1%

CC1CCC2c3c([nH]c4ccccc34)C3C(=O)N(C4CCCCC4)C(=O)C3C2C1 (stereo not given)
inactive: [1] 5.65% | [2] 0.25% | [3] 1.8% | [4] 3.05% | [5] 4.1% | [6] 2.25%

CC(C)/C=N\n1c(N)c(C#N)c(C#N)c1C(C)C
inactive: [1] -4.9% | [2] -5.2% | [3] -37% | [4] 5.95% | [5] -52.8% | [6] -33.6%

O=S(=O)(O)c1cc(N=Nc2cc(S(=O)(=O)O)c3cccnc3c2O)ccc1/C=C/c1ccc(N=Nc2cc(S(=O)(=O)O)c3cccnc3c2O)cc1S(=O)(=O)O.[Cu+2].[Na+]
inactive: [1] 18.5% | [2] 18.2% | [3] 34.6% | [4] 25% | [5] -11.2% | [6] 9.25%

Cc1ccc2nc(CC(=O)c3ccc4ccccc4c3)c(=O)[nH]c2c1
inactive: [1] 6.4% | [2] 9.65% | [3] 9.2% | [4] 13.3% | [5] 3.15% | [6] 22.1%
